CYP2C9 act = increases human cytochrome P450 2C9 activity | actives 1.4% (n = 96,000) | recombinant CYP2C9, luciferin-H conversion, luminescence; hits give high values; factor 1 = untreated enzyme, 0 = blocked | P11712 | AID 1024 | activation factor at 5 µM;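 active means activation factor of 2 or more for CYP2C9 at a 5 µM dose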
CYP2C9 inh = inhibitors of human CYP2C9; actives 20% (n = 96,000); inhibition, % at 5 µM; CYP2C9 Supersomes, luciferin-H conversion, luminescence; P11712;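 active means blocking of liver enzyme CYP2C9 beyond about 50% at 5 µM, limit read from the data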
DAT uptake mod = human DAT dopamine uptake with cocaine, either direction; Q01959; LLC-PK1 hDAT cells, [14C]-dopamine uptake with cocaine IC80; actives deviate in either direction; B-score at 10 µM; actives 1.3% (n = 110,000);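 active means Z score or B-score, a plate-position-corrected score, falls beyond the plate's 99.7% confidence bounds, in either direction; inactive means both scores lie inside the 99.7% bounds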
D1 allo mod = D1 dopamine receptor (human) allosteric modulation | P21728 | HEK293 D1, CRE-luciferase, dopamine EC30 potentiation; actives deviate in either direction | B-score at 10 µM | actives 5.9% (n = 58,000) | AID 641;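 active means luminescence count or its row- and column-corrected plate score outside the 99.7% band of the plate's sample wells, on either side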
Target sequence (P21728 whole entry, looked up): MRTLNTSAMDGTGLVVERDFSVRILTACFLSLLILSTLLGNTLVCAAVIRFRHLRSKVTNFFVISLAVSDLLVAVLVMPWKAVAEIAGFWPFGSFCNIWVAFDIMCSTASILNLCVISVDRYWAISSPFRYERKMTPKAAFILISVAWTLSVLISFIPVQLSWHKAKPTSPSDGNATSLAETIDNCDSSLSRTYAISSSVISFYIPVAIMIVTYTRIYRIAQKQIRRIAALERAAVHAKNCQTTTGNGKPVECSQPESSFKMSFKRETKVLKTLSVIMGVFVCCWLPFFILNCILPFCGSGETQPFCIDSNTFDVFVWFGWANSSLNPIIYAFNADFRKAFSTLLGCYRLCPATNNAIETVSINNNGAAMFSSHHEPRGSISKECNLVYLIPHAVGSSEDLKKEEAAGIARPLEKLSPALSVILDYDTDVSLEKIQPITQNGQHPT
CYP2C19 inh = blocks human cytochrome P450 2C19 | P33261 | CYP2C19 Supersomes, luciferin-H EGE luminescence, 30 min | inhibition, % at 5 µM | actives 21% (n = 96,000) | AID 778;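 active means CYP2C19 inhibition above a set limit at 5 µM in the primary screen, cut at about 50% in these data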
CYP2C19 act = activators of human cytochrome P450 2C19. P33261. activation factor at 5 µM. recombinant CYP2C19, luciferin-H EGE luminescence; hits give high values; 0 = fully inhibited enzyme, 1 = untreated enzyme. 96,000 tested, under 10 active;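 active means activation factor of at least 2 at 5 µM in the primary screen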
Hits are given with their value; . = inactive; / = no result given. Hits are enriched below; roughly 28% of the tested compounds scored in any of these assays.

SMILES | CYP2C9 act | CYP2C9 inh | DAT uptake mod | D1 allo mod | CYP2C19 inh | CYP2C19 act
Cc1ccc(S(=O)(=O)N(C)CCCC(=O)N2CCN(C=O)CC2)cc1 | . | . | . | . | . | .
CC(=O)NC(C)c1nc2ccccc2n1C(C)C (stereo not given) | . | . | . | . | . | .
O=C(NCCCN1CCN(c2cccc(Cl)c2)CC1)c1nc(-c2ccncc2)no1 | . | 87 | . | . | 70 | .
Cc1ccnc(NS(=O)(=O)c2cccs2)c1 | . | . | . | . | . | .
Cc1ccc(NC(=O)c2cc(S(=O)(=O)N3CCCCC3)ccc2N2CCOCC2)cc1F | . | 68.4 | . | / | . | .
Cc1ccccc1NC(=O)Cn1nc(C(F)(F)F)cc1C1CC1 | . | . | . | / | 72.1 | .
COc1ccc(S(=O)(=O)/N=C2/NC(=O)/C(=C\c3cc(OC)c(OC)cc3[N+](=O)[O-])S2)cc1 | . | 100 | . | / | . | .
CCC(C)c1ccc(Nc2ncccc2C#N)cc1 (stereo not given) | . | . | . | / | . | .
O=C(CCSc1nnc2ccccn12)Nc1ccc(F)cc1 | . | . | . | . | . | .
CC(=O)N1CN(CCCn2ccnc2)Cc2c1sc1c2CCCC1 | . | 96 | . | / | 94 | .
COC(=O)CCCC1=CC2=C(c3ccccc3)C(=O)C(C)(OC(=O)C3CCCC3)C(=O)C2=CN1C(CO)CO (stereo not given) | / | / | . | / | / | /
CCOC(=O)c1ccc(NC(=O)CN2C(=O)C(=O)N(CC(C)C)C2=O)cc1 | . | . | . | / | . | .
CN(C)c1ccc(/C=N/N=C2/NC(=O)/C(=C/c3ccc([N+](=O)[O-])cc3)S2)cc1 | . | . | / | / | . | .
Cc1cccnc1NC(=O)CSc1nnc(Cc2ccccc2)o1 | / | / | . | / | / | /
CCC1(CC)C(=O)N(C)C(=O)NC1=Nc1ccc(OC)cc1 | . | . | . | / | . | .
CC1(C)CC(=O)c2cc(OCC(=O)N3CCN(c4ccccc4F)CC3)ccc2O1 | . | . | . | . | 68 | .
O=C(NCC(=O)N(CCc1ccccc1)C(C(=O)NC1CCCCC1)c1ccncc1)c1ccco1 (stereo not given) | . | 92 | . | . | 82 | .
Cc1nc2sc(C(c3ccco3)N3CC(C)OC(C)C3)c(O)n2n1 (stereo not given) | . | . | . | . | . | .
CCCCCNc1nc(NCCCO)c(C#N)c2c1CN(C)CC2 | . | 54.3 | . | / | . | .
Cc1cc(N2CCN(C(=O)c3ccco3)CC2)nc(-c2ccccc2)n1 | . | 55.2 | . | -3.68 | 73.6 | .
O=c1c2[nH]c3ccccc3c2ncn1CCN1CCOCC1 | . | . | . | . | . | .
O=c1[nH]c2c(c3c1CCCC3)CCCC2 | . | . | . | . | . | .
COc1ccc(/C=N/NC(N)=S)cc1OC(=O)c1cccc2ccccc12 | . | 58 | . | / | . | .
CC(C)CC(c1nnnn1C1CCCC1)N1CCN(C(=O)c2ccco2)CC1 (stereo not given) | . | . | . | . | . | .
O=C(NCCc1ccccc1)C1CCCN1C(=O)Nc1ccc(F)cc1 (stereo not given) | . | . | . | . | . | .
COc1ccc(NC(=O)C2CCCN(S(=O)(=O)c3ccc4c(c3)oc(=O)n4C)C2)cc1OC (stereo not given) | . | . | . | / | 54.8 | .
COc1ccc(OC)c(C(=O)CN2C(=O)NC(C)(c3ccccc3)C2=O)c1 (stereo not given) | 2 | . | . | / | 98.8 | .

Source: PubChem BioAssay
